About 79,000 compounds went through this panel and 15% of them were active in at least one assay; those are over-represented in the sample as a whole. Values without a mark were called inactive. The source made the active and inactive calls. Rule as the data show it: active = growth inhibition above about 70%; inactive = the rest.

A short description of this assay: NCI Yeast Anticancer Drug Screen. Data for the mec2-1 strain (AID 157). The note with it: S. cerevisiae mec2-1 strain, at 50.0 µM, stronger effect = higher value. In short, it runs like this: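 Compounds were applied to mec2-1 yeast cells. Their growth was then compared with that of vehicle-treated cultures to give growth inhibition.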
With `Oc1ccc2c(c1)CCC2`, the growth inhibition is -1.95%. To `Cc1ccc(S(=O)(=O)N2CC(CCl)N(S(=O)(=O)c3ccc(C)cc3)CC2CCl)cc1` (configuration not stated) belongs 7.45%. Then `CC/C(CC(=O)CCC(=O)Nc1ccccc1[N+](=O)[O-])=N/NC(=O)C[n+]1ccccc1`, with 6.9%. As for `c1cnc(NC(Nc2cnccn2)C2CCCCC2)cn1`, the growth inhibition was -1.55%. Then `CC(=O)Oc1cccc2c(/C=N/NC(N)=S)ncc(C)c12`, with 78.3% (active). To `COC(=O)c1cc(Cl)ccc1NC(=O)C1CCCCC1` belongs 15.8%. On to `O=C1/C(=C/c2ccccc2)CN(C(=O)CCN2CCOCC2)C/C1=C\c1ccccc1`, for which the growth inhibition is 7.15%. To `Cn1c(=O)ccc2c(=O)c3c(ccc4ccccc43)oc21` belongs -12.3%; to `c1ccc(-c2nnc(-c3ccccc3)c3nonc23)cc1`, 14.6%; to `NC(Cc1ccc(OC(c2ccccc2)c2ccccc2)cc1)C(=O)O` (configuration not stated), 4.9%.

Consider `CCOC1(c2ccccc2)c2ccccc2Sc2ccccc21`, for which the growth inhibition is 12.7%.

As to `CC(=O)OC(C)C1CCCC1OC(C)=O` (configuration not stated), the growth inhibition is 9.2%. In the case of `O=c1[nH]cnc2c(COCCO)c[nH]c12`, the growth inhibition was 2.8%. Regarding `COc1ccccc1C1OC2=C(Nc3ccc([N+](=O)[O-])cc3N2)C1=O` (configuration not stated), the growth inhibition was 10.4%. Then `COc1cccc(C2c3cc4c(cc3OC(N3CCCCC3)C2C)OCO4)c1O` (configuration not stated), with -31.1%; and `CCC/C=N/NC(=O)c1ccc(OC)cc1`, with -15.8%.

Turning to `O=C1CCC2c3ccccc3NCN12` (configuration not stated), the growth inhibition was 7.75%.

(Values after PubChem BioAssay (NCI).)
